Compound activity as filed in PubChem.
An excerpt weighted towards active compounds, which were near 1.5% of everything screened.
GLD-1 RNA inh: GLD-1-TGE RNA interaction inhibition (C. elegans). Q17339. purified GLD-1 + fluorescein TGE RNA, fluorescence polarization. inhibition, % at 5.96 µM. 0.44% of 320,000 active. AID 2280;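 active means percent inhibition above a per-plate cutoff, the plate mean of test compounds plus 3 SD, cut at about 30% in these data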;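 further: 0% = DMSO wells with GLD-1 and probe and 100% = wells lacking GLD-1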
Target sequence (Q17339 whole entry, looked up): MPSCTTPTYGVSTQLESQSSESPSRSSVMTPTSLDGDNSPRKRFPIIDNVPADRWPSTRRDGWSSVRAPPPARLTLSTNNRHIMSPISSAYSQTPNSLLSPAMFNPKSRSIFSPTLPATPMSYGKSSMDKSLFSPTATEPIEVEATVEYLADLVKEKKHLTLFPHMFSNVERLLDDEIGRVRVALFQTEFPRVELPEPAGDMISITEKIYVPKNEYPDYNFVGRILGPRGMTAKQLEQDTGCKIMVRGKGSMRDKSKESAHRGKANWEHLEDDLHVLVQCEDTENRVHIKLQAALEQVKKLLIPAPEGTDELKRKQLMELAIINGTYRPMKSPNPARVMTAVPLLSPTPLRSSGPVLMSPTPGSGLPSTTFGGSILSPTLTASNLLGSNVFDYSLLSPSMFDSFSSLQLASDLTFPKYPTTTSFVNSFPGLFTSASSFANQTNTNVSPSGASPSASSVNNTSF
Bcl-xL primary: blocks human Bcl-xL binding to Bim BH3 peptide; Q07817; GST-Bcl-xL / FITC-Bim BH3 peptide fluorescence polarization; inhibition, % at 10.9 µM; 0.7% of 320,000 active;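 active means inhibition above the mean of all tested compounds plus 3 SD, cutoff set per campaign, cut at about 30% in these data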;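 further: 0% = DMSO wells and 100% = unlabeled Bim-BH3 peptide competitor; inhibitors lower millipolarization by displacing the labeled peptide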
EBV gp42 block: EBV gp42 inhibition. inhibition, % (tested at 21.74 µM). Fluorescence polarization binding assay, mP read-out. 0.42% of 220,000 active. AID 1085. Q1HVG2; in the data active means inhibition above about 50%
MEX-5 binding: C. elegans MEX-5 TCR-2 RNA binding activity | 0.38% of 300,000 active | Q9XUB2 | MEX-5/FITC-TCR2 RNA binding, fluorescence polarization; active compounds read low | AID 1832 | activity score (negative = inhibition of binding), % at 10 µM;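 active means inhibition past about -25% in most replicates, and total fluorescence under double the plate's negative control median, limit read from the data; inconclusive means replicates evenly split on the limit, or fluorescence at least double controls; inactive means too little inhibition in most replicates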;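 further: 0% = DMSO and -100% = 5 µM competing unlabeled TCR2 RNA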
MCL1 BIM primary: disrupts human MCL1 binding to BIM-BH3 peptide; inhibition, % at 10.9 µM; 0.68% of 320,000 active; GST-MCL1 / FITC-Bim-BH3 fluorescence polarization; Q07820;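 active means inhibition above the mean inhibition of all tested compounds plus 3 SD, set per campaign, cut at about 40% in these data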;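 further: 0% = DMSO wells and 100% = unlabeled Bim-BH3 peptide control; higher means more loss of mP so more displacement of Bim peptide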
E coli Lon inh: inhibitors of E. coli Lon protease; P0A9M0; purified E. coli Lon protease, fluorescence polarization; inhibition, % at 7.94 µM; 0.42% of 360,000 active; AID 602123; in the data active means inhibition above about 13%, passing the limit was not always enough;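 further: 0% = enzyme with probe and DMSO and 100% = no enzyme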
The depositor's hits bear a star; ? = inconclusive; . = no result given.

SMILES	GLD-1 RNA inh	Bcl-xL primary	EBV gp42 block	MEX-5 binding	MCL1 BIM primary	E coli Lon inh
O=c1[nH]c2ccc(N=Cc3c(O)ccc4cc(Br)ccc34)cc2[nH]1	.	.	81.8*	-0.9	.	-147.8
COc1cccc(NC(=O)CN(C)C(=O)c2cc3c(s2)CCCC3)c1	4.2	-0.3	.	.	-5.1	-1.9
CN1CCC(=C2c3ccccc3C(O)c3ccccc32)CC1 (centres undefined)	-3.1	3.2	-17.6	-0.3	-2.2	3.0
Cc1c(N=C2Nc3cccc4cccc2c34)c(=O)n(-c2ccccc2)n1C	-18.2	-28.0	-68.1	-41.1*	-52.4	-62.4
COc1ccc(OCCNC(=O)c2ccc3nc(C)c(N(C)C(=O)CCc4ccccc4)n3c2)cc1	.	.	.	.	.	-1.6
C=CCN1C=C2C(=O)C(C)(OC(=O)CC)C(=O)C=C2C=C1CCCC (centres undefined)	41.7*	28.7	3.6	-7.1	28.6	12.8
CC(=O)Oc1ccc(C(=O)O)cc1OC(C)=O	2.8	5.5	-0.1	-1.0	1.7	4.3
N#Cc1cc2ccccc2nc1SCC(=O)Nc1ccc(S(=O)(=O)N2CCCC2)cc1	45.4*	-12.3	-22.9	3.2	-26.3	-18.8
CC(=O)N=c1c(C#N)cc2c(=O)n3cccc(C)c3nc2n1CCCOC(C)C	0.5	15.9	2.5	-26.3*	22.8	-15.1
O=C(N/N=C/c1oc(O)c2ccccc12)c1ccccc1O	4.8	9.4	-7.9	-33.9*	26.8	-0.1
CN(C(=O)CSc1nnc(-c2cccnc2)n1-c1ccccc1F)C1CCS(=O)(=O)C1 (centres undefined)	6.9	-5.1	-3.5	-2.1	-0.2	2.9
Cc1cc(C)n2nc(C(F)(F)F)c(-c3ccccc3)c2n1	3.7	5.4	-15.7	1.2	8.9	4.0
CCN(CC)C(=O)c1sc2nc(-c3cccs3)cc(-c3cccs3)c2c1N	-11.9	0.7	47.3	-33.3*	2.2	-2.5
Cc1c(OCC(=O)N[C@@H](Cc2c[nH]c3ccccc23)C(=O)O)ccc2c1oc(=O)c1ccccc12	4.7	-1.5	.	-0.7	1.4	-6.8
Cc1ccc(C(C)NC(=O)c2ccc3c(c2)OCO3)cc1C (centres undefined)	4.2	0.0	.	-1.9	-2.5	-7.7
CCC1=C/C(=C/N(C)c2ccccc2)C(=O)S1	29.4	31.1*	8.0	-7.3	31.3	-7.9
O=C(NC(Cc1ccccc1)C(=O)Oc1ccc2c(C(F)(F)F)cc(=O)oc2c1)OCc1ccccc1 (centres undefined)	64.6*	41.5*	6.8	-0.2	40.6*	73.7*
c1ccc(-c2nnc(-c3ccco3)o2)cc1	3.0	4.8	-9.2	0.3	1.3	-2.1
COc1ccc(-n2c(N)c(C#N)c3ccc([N+](=O)[O-])cc3c2=O)cc1	8.0	19.3	52.0*	-5.0	16.7	-0.9
CC1=CC2(C#N)C3(N=C(N)C2(C#N)C(c2ccccc2)N1)OCCO3 (centres undefined)	.	.	-27.4	.	.	16.3
O=C(NCCc1c[nH]c2ccccc12)C(=O)NCC1OCCN1S(=O)(=O)c1cc(F)ccc1F (centres undefined)	2.1	3.5	-0.6	.	-2.4	-15.0
COC(=O)CCC(=O)OC1(C)C(=O)C2=CN(CCN3CCOCC3)C(c3ccc(OC)cc3)=CC2=C(Br)C1=O (centres undefined)	15.5	23.8	1.3	-5.7	20.7	.
Cc1ccc(NS(=O)(=O)c2cc3c4c(cccc4c2)C(=O)NC3=O)cc1C	11.1	30.6*	18.1	-6.5	27.0	-3.0
CCOC(=O)N1CCC(NS(=O)(=O)c2ccc(C#N)cc2)CC1	4.3	7.2	45.3	-2.3	3.4	-1.8
CCOC(=O)c1c(Nc2ccccc2N)cc(C)nc1C	5.9	5.3	81.0*	.	3.7	-15.9
CC(=O)C1=C(c2ccccc2)N(C(C)=O)n2c(C)nnc2S1	4.5	5.0	-10.1	-44.6*	-4.9	-2.0
CN(C)c1ccc(N=Cc2nc(-c3ccccc3)oc2OC(=O)c2cccc(Br)c2)cc1	-19.6	-31.8	-2.1	-43.3*	-66.7	-85.9
CN(C)/C=C1/C=C(c2ccccc2)OC1=O	-0.5	-4.1	-2.1	0.4	-6.5	-0.4
O=C(Cn1cncc1-c1ccc([N+](=O)[O-])cc1)Nc1ccccc1F	32.7*	1.2	3.5	-2.3	0.1	5.2
